Measured values as given in PubChem BioAssay (EPA / NIEHS).
Active and inactive are the calls of the source. Rule for the calls: active = hit-call score of the fitted dose curve at least 0.9, where 1 is the maximum; inactive = score below 0.9.

Assay: Tanguay_ZF_120hpf_CRAN: Oregon State University Tanguay Lab 120 Hour Post-fertilization zebrafish Assay for Craniofacial Malformation (AID 2284397)
Method: Tanguay_ZF_120hpf is a whole embryo, multiplexed endpoint assay using zebrafish larvae exposed for 120 hours post fertilization on a 96-well plate.Tanguay_ZF_120hpf_CRAN is one of one assay component(s) measured or calculated from the Tanguay_ZF_120hpf assay. It is designed to make measurements of zebrafish development as detected with brightfield microscopy of developing zebrafish embryos.Data from the assay component Tanguay_ZF_120hpf_CRAN was analyzed into 1 assay endpoints. This assay endpoint, Tanguay_ZF_120hpf_CRAN, was analyzed in the positive analysis fitting direction relative to DMSO as the negative control and baseline of activity. Using a type of morphology reporter, gain-of-signal activity can be used to understand changes in developmentals as they relate to the whole embryo. To generalize the intended target to other relatable targets, this assay endpoint is annotated to the zebrafish development intended target family, where the subfamily is craniofacial morphogenesis.
Zebrafish husbandry: Tropical 5D wild-type adult zebrafish were housed in at an approximate density of 1000 per 100 gallon tank at the Sinnhuber Aquatic Research Laboratory, Oregon State University, Corvallis, OR. Each tank was kept at standard laboratory conditions of 28C on a 14-h light/10-h dark photoperiod in fish water consisting of reverse osmosis water supplemented with a commercially available salt (Instant Ocean). Spawning funnels were placed into the tanks the night prior, and embryos were collected and staged. To increase bioavailability, the chorion was enzymatically removed using pronase (63.6mg/ml, >/= 3.5U/mg, Sigma-Aldrich: P5147) at 4 hours post fertilization (hpf) using a custom automated dechorionator.Chemical exposures: Six hpf dechorionated embryos were placed 1 embryo per well in a 96-well plate prefilled with 90 ul of EM using automated embryo placement systems (AEPS). Ten microliters of each row of dilution plate 2 was added to 2 exposure plates. The final DMSO concentration used was 0.64% (vol/vol). Thirty-two embryos were also exposed to 5uM trimethyltin chloride (positive control). Plates were sealed to prevent evaporation and foil covered to reduce light exposure and kept in a 28C incubator. Embryos were statically exposed until 120 hpf. At 24 hpf, embryos were assessed for photomotor response using a custom photomotor response analysis tool (PRAT) and for developmental toxicity endpoints (MO24: mortality at 24 hpf, DP: developmental progression, SM: spontaneous movement, and NC: notochord distortion). At 120 hpf, locomotor activity was measured using Viewpoint Zebralab and assessed for 13 endpoints. Zebrafish acquisition and analysis program (ZAAP), a custom program designed to inventory, acquire, and manage zebrafish data, was used to collect developmental endpoints as either present or absent (i.e., binary responses were recorded). If mortality occurred for an embryo (at either 24 or 120 hpf), the non-mortality endpoints were not measured.
In the case of OCC(O)CC(F)(F)C(F)(F)C(F)(F)C(F)(F)F (configuration not stated), the outcome is reported as “inactive”.
In the case of C=CC(=O)OCCC(F)(F)C(F)(F)C(F)(F)C(F)(F)F, the outcome is reported as “inactive”.
With C=CC(=O)OCC(F)(F)C(F)(F)C(F)(F)COC(=O)C=C the AC50 was 18.6 µM (active).
In the case of FC(F)(F)C(F)(F)C(F)(F)C(F)(F)C(F)(F)C(F)(F)C(F)(F)CCI, the outcome is reported as “inactive”.
In the case of O=S(=O)(O)CCC(F)(F)C(F)(F)C(F)(F)C(F)(F)C(F)(F)C(F)(F)C(F)(F)C(F)(F)F, the AC50 is reported as 89.2 µM (active).
In the case of NC(=O)C(F)(F)C(F)(F)C(F)(F)F, the outcome is reported as “inactive”.
With NS(=O)(=O)C(F)(F)C(F)(F)C(F)(F)C(F)(F)C(F)(F)C(F)(F)F the outcome was “inactive”.
For OCC(F)(F)C(F)(F)C(F)(F)CO, the outcome was “inactive”.
In the case of O=C(O)C(F)(F)C(F)(F)C(F)(F)OC(F)(F)F, the outcome is reported as “inactive”.
For O=S(=O)(OCC(F)(F)F)C(F)(F)C(F)(F)C(F)(F)C(F)(F)F, the outcome was “inactive”.
For FC(F)(F)C(F)(F)C(F)(F)CC1CO1 (configuration not stated), the outcome was “inactive”.
With OC(O)C(F)(F)C(F)(F)F the outcome was “inactive”.
With O=C(O)C(F)(F)C(F)(F)C(F)(F)OC(F)(C(F)(F)F)C(F)(F)F the outcome was “inactive”.
With CCOC(=O)CC(=O)C(F)(F)C(F)(F)F the outcome was “inactive”.
In the case of CO[Si](C)(CCC(F)(F)C(F)(F)C(F)(F)C(F)(F)C(F)(F)C(F)(F)F)OC, the outcome is reported as “inactive”.
With C=CC(=O)OCC(F)(F)C(F)(F)C(F)(F)C(F)(F)C(F)(F)C(F)(F)C(F)(F)C(F)F the outcome was “inactive”.
For CCN(CCO)S(=O)(=O)C(F)(F)C(F)(F)C(F)(F)C(F)(F)C(F)(F)C(F)(F)C(F)(F)C(F)(F)F, the outcome was “inactive”.
In the case of OCCCC(F)(F)C(F)(F)C(F)(F)C(F)(F)C(F)(F)C(F)(F)C(F)(F)C(F)(F)F, the outcome is reported as “inactive”.
With NC(=O)C(F)(F)C(F)(F)C(F)(F)C(F)(F)C(N)=O the outcome was “inactive”.
In the case of OCCCCC(F)(F)C(F)(F)C(F)(F)C(F)(F)F, the outcome is reported as “inactive”.
With CN(C(=O)C(F)(F)C(F)(F)C(F)(F)F)[Si](C)(C)C the outcome was “inactive”.
With NC(=O)C(F)(F)C(F)(F)C(F)(F)C(F)(F)C(F)(F)C(F)(F)C(F)(F)F the outcome was “inactive”.
In the case of COC(F)(C(F)F)C(F)(F)F (configuration not stated), the outcome is reported as “inactive”.
In the case of OCC(F)(F)C(F)(F)C(F)(F)C(F)(F)C(F)(F)C(F)(F)CO, the outcome is reported as “inactive”.
With O=C(F)C1(F)C(F)(F)C(F)(F)C(F)(F)C(F)(F)C1(F)F the outcome was “inactive”.
For NC(O)(C(F)(F)F)C(F)(F)F, the outcome was “inactive”.
For O=S(=O)(Cl)C(F)(F)C(F)(F)C(F)(F)C(F)(F)C(F)(F)C(F)(F)C(F)(F)C(F)(F)F, the outcome was “inactive”.
With OCC(O)CC(F)(F)C(F)(F)C(F)(F)C(F)(F)C(F)(F)C(F)(F)C(F)(F)C(F)(F)F (configuration not stated) the AC50 was 6.76 µM (active).
For O=C(O)CCC(F)(F)C(F)(F)C(F)(F)F, the outcome was “inactive”.
In the case of O=C(O)CCC(F)(F)C(F)(F)C(F)(F)C(F)(F)C(F)(F)C(F)(F)C(F)(F)F, the outcome is reported as “inactive”.
For NC(=O)C(F)(F)C(F)(F)C(F)(F)C(F)F, the outcome was “inactive”.
For OCC(F)(F)C(F)(F)C(F)(F)C(F)(F)C(F)(F)C(F)(F)C(F)(F)C(F)(F)CO, the outcome was “inactive”.
With O=C(O)C(F)(F)C(F)(F)C(F)(F)C(=O)O the outcome was “inactive”.
In the case of CNS(=O)(=O)C(F)(F)C(F)(F)C(F)(F)C(F)(F)C(F)(F)C(F)(F)C(F)(F)C(F)(F)F, the outcome is reported as “inactive”.
For FC(F)(F)C(F)(F)C(F)(F)C(F)(F)C(F)(F)C(F)(F)CC[Si](Cl)(Cl)Cl, the outcome was “inactive”.
For O=S(=O)(O)CCC(F)(F)C(F)(F)C(F)(F)C(F)(F)F, the outcome was “inactive”.
For C[Si](Cl)(Cl)CCC(F)(F)C(F)(F)C(F)(F)C(F)(F)C(F)(F)C(F)(F)F, the outcome was “inactive”.
